Source: the supplement of paper PMC13380429
Values without a mark were called inactive.

Test system: Vero E6 infected with SARS-CoV-2
Assay: inhibition of SARS-CoV-2 cytopathic effect; higher = more antiviral protection, active = above 15
Details: 48 h

SMILES | inhibition of SARS-CoV-2 cytopathic effect (1 nM) | inhibition of SARS-CoV-2 cytopathic effect (8.33 nM) | inhibition of SARS-CoV-2 cytopathic effect (100 nM) | inhibition of SARS-CoV-2 cytopathic effect (833.33 nM) | inhibition of SARS-CoV-2 cytopathic effect (10000 nM)
CC(C)c1onc(-c2c(Cl)cccc2Cl)c1COc1ccc(/C=C/c2cccc(C(=O)O)c2)c(Cl)c1 | 0.86% | 0.15% | -0.17% | 0.5% | 0.01%
O=C(Nc1cccc(Cl)c1)Nc1ncc(CCNc2ncnc3ccsc23)s1 | 0.21% | 0.43% | 3.34% | -0.89% | -1.37%
Cc1cccc(OCC(O)CNC(C)(C)C)c1C (stereo not given) [xibenolol] | -3.23% | -1.82% | -0.78% | -1.76% | -5.66%
Nc1nc(CC(=O)Nc2ccc(CCNC[C@H](O)c3ccccc3)cc2)cs1 [mirabegron] | -0.75% | -0.61% | 1.85% | -1.35% | -3.3%
CCOC(=O)N1CCC(=C2c3ccc(Cl)cc3CCc3cccnc32)CC1 [loratadine] | 1.77% | 0.5% | 0.11% | -0.88% | -4.61%
COc1cccc2cc(-c3nc([C@H]4CC[C@H](C(=O)O)CC4)n4ncnc(N)c34)[nH]c12 | 0.22% | 2.25% | 4.58% | -0.9% | -2.61%
O=c1cc(N2CCNCC2)oc2c(-c3ccccc3)cccc12 | 0.61% | -3.07% | -0.37% | 0.12% | 1.5%
O=Nc1c(-c2c(O)[nH]c3ccccc23)[nH]c2ccccc12 [indirubin-3-monoxime] | 0.43% | 0.8% | 1.06% | 5.66% | 3.83%
CS(=O)(=O)OC[C@H](O)[C@@H](O)COS(C)(=O)=O [treosulfan] | 0.41% | 0.48% | -0.46% | 0.71% | 1.56%
O=c1[nH]c2ccccc2n1CCCN1CCN(C(c2ccccc2)c2ccccc2)CC1 [oxatomide] | -0.36% | 2.61% | 1.85% | 1.64% | -7.26%
CC(C)C[C@H](NC(=O)CNC(=O)c1cc(Cl)ccc1Cl)B(O)O [ixazomib] | -2.33% | 2.02% | 5.21% | -11% | 22.9% (active)
CCOC(=O)c1ccc(N2NC(=O)/C(=C/c3ccc([N+](=O)[O-])o3)C2=O)cc1 | 1.63% | -1.91% | -0.91% | -2.48% | -6.2%
O=C(O)CNC(=O)c1ccccc1 [hippuric-acid] | -0.58% | 1.5% | 3.97% | 1.76% | 0.17%
CC(=O)NS(=O)(=O)c1ccc(N)cc1 [sulfacetamide] | 0.35% | 2.07% | 1.95% | 2.14% | 0.21%
O=C(O)c1cc(O)c2ccc(Cl)cc2n1 [7-chlorokynurenic-acid] | 1.64% | 1.28% | 1.02% | 1.24% | 1.89%
CC1(C)O[C@@H]2C[C@H]3[C@@H]4CCC5=CC(=O)CC[C@]5(C)[C@@]4(F)[C@@H](O)C[C@]3(C)[C@]2(C(=O)CCl)O1 [halcinonide] | 2.25% | 1.06% | -0.43% | -0.9% | -0.92%
CCCOc1ccc2c(c1)CC[C@@H]1[C@@H]2CC[C@]2(C)[C@@H](OC)CC[C@@H]12 [promestriene] | -1.76% | -1.33% | -0.65% | -2.33% | -2.79%
O=c1ccc2cc(O[C@@H]3O[C@H](CO)[C@@H](O)[C@H](O)[C@H]3O)c(O)cc2o1 [esculin] | -1.01% | -0.49% | -1.32% | -1.49% | -0.95%
CN1CCN(c2cccc3[nH]c(=O)oc23)CC1 [pardoprunox] | 0.73% | 1.76% | 3.14% | -2.14% | 1.85%
CCOC(=O)Nc1ccc(NCc2c(C)cc(C)cc2C)cc1N | 0.63% | 1.07% | -0.41% | -0.67% | 2.16%

SMILES | inhibition of SARS-CoV-2 cytopathic effect (1 nM) | inhibition of SARS-CoV-2 cytopathic effect (8.33 nM) | inhibition of SARS-CoV-2 cytopathic effect (100 nM) | inhibition of SARS-CoV-2 cytopathic effect (833.33 nM) | inhibition of SARS-CoV-2 cytopathic effect (10000 nM)
CN(C)CCn1nnnc1SCC1=C(C(=O)O)N2C(=O)[C@@H](NC(=O)Cc3csc(N)n3)[C@H]2SC1 [cefotiam] | 1.69% | -0.06% | -0.67% | 1.14% | 0.56%
NCC(O)(CS(=O)(=O)O)c1ccc(Cl)cc1 (stereo not given) [2-hydroxysaclofen] | 0.19% | 1.62% | -0.08% | 3.7% | 0.53%
CO/N=C(\C(=O)N[C@@H]1C(=O)N2C(C(=O)O)=C(CSc3nc(=O)c(O)nn3C)CS[C@H]12)c1csc(N)n1 [ceftriaxone] | -1.95% | -0.8% | 1.41% | 0.59% | 2.56%
COc1ccc2nc3ccc(Cl)cc3c(SCCCN)c2c1 | 0.89% | 1% | 0.27% | 0.79% | 2.63%
O=C(O)CCC/C=C\C[C@@H]1[C@@H](/C=C/[C@@H](O)COc2cccc(Cl)c2)[C@H](O)C[C@@H]1O (racemic) [cloprostenol-(+/-)] | -2.05% | 0.95% | 2.48% | 5.03% | 0.05%
CCCCCN(C)CCC(O)(P(=O)(O)O)P(=O)(O)O [ibandronate] | 0.68% | 1.34% | 0.79% | -3.03% | -2.11%
CC(C)C[C@H](NC(=O)[C@@H]1CCCN1)C(=O)NCC(N)=O [prolylleucylglycinamide] | 0.63% | 2.46% | 1.44% | 0.51% | 1.22%
O=C(O)CC(S)C(=O)O (stereo not given) [mercaptosuccinic-acid] | 0.69% | 3.36% | 4.14% | 3.72% | -0.09%
CC(C)[C@H](O)C(=O)N[C@@H](C)C(=O)N[C@@H]1C(=O)N(C)CCc2ccccc21 [semagacestat] | -0.47% | 3.54% | -1.88% | -1.76% | -3.08%
Nc1ccncc1 [dalfampridine] | 0.53% | 0.41% | 1.64% | 2.49% | 1.18%
O=C1NC(=O)c2c1c1c3ccccc3n3c1c1c2c2ccccc2n1C1CCC3O1 | 0.12% | 2.27% | -1.21% | 4.22% | 8.57%
O=S1(=O)CCN(CN2CCS(=O)(=O)NC2)CN1 [taurolidine] | 0.08% | 2.04% | -0.86% | -0.85% | 0.19%
Fc1ccccc1-c1nc2ccn(Cc3ccc(-c4ccc(C(F)(F)F)cc4C(F)(F)F)nn3)cc-2n1 [tegobuvir] | 0.53% | 2.58% | 3.4% | 1.35% | -1.75%
CC(=O)Nc1ccc(OC(C)=O)cc1 [diacetamate] | -0.51% | 0.65% | 3.04% | 0.82% | 2.03%
Cc1nc2c([nH]1)-c1ccccc1N(C(=O)c1ccc(NC(=O)c3ccccc3-c3ccccc3)cc1)CC2 [conivaptan] | 3.24% | -1.76% | 0.14% | -0.62% | -6.5%
OC(CN1CCN(c2cccc(Cl)c2)CC1)C(c1ccccc1)c1ccccc1 (stereo not given) | 2.69% | 4.95% | 2.68% | 1.94% | 3.63%
Cc1cc(S(=O)(=O)O)c2c(C)ccc(C(C)C)cc1-2 [sodium-gualenate] | -10.1% | -5.96% | -9.82% | -7.07% | -0.7%
O=C1c2cc(Cl)ccc2OC2CCON12 (stereo not given) [seclazone] | -0.24% | 1.68% | 1.79% | 0.75% | 1.99%
N[C@@H](C(=O)N[C@@H]1C(=O)N2C(C(=O)O)=C(Cl)CS[C@H]12)c1ccccc1 [cefaclor] | -2.43% | -5.19% | 1.55% | -1.09% | 5.72%
O=C(Oc1ccc([N+](=O)[O-])cc1)N1CCN(Cc2cccc(Oc3ccccc3)c2)CC1 | -1.56% | -2.22% | -1.22% | -1.53% | 1.51%
